# How the values were obtained:
# [1] = biological target: Tyrosine-protein kinase Yes (Homo sapiens) (UniProt P07947); settings: at 1 µM
# [2] = biological target: Tyrosine-protein kinase Yes (Homo sapiens) (UniProt P07947); settings: at 10 µM
# [3] = biological target: Proto-oncogene tyrosine-protein kinase Src (Homo sapiens) (UniProt P12931); settings: at 1 µM
# [4] = biological target: Proto-oncogene tyrosine-protein kinase Src (Homo sapiens) (UniProt P12931); settings: at 10 µM
# [5] = biological target: Serine/threonine-protein kinase mTOR (Homo sapiens) (UniProt P42345); settings: at 1 µM
# [6] = biological target: Serine/threonine-protein kinase WNK2 (Homo sapiens) (UniProt Q9Y3S1); settings: at 10 µM
# Sequence of Serine/threonine-protein kinase WNK2 (Homo sapiens) (Q9Y3S1 whole entry): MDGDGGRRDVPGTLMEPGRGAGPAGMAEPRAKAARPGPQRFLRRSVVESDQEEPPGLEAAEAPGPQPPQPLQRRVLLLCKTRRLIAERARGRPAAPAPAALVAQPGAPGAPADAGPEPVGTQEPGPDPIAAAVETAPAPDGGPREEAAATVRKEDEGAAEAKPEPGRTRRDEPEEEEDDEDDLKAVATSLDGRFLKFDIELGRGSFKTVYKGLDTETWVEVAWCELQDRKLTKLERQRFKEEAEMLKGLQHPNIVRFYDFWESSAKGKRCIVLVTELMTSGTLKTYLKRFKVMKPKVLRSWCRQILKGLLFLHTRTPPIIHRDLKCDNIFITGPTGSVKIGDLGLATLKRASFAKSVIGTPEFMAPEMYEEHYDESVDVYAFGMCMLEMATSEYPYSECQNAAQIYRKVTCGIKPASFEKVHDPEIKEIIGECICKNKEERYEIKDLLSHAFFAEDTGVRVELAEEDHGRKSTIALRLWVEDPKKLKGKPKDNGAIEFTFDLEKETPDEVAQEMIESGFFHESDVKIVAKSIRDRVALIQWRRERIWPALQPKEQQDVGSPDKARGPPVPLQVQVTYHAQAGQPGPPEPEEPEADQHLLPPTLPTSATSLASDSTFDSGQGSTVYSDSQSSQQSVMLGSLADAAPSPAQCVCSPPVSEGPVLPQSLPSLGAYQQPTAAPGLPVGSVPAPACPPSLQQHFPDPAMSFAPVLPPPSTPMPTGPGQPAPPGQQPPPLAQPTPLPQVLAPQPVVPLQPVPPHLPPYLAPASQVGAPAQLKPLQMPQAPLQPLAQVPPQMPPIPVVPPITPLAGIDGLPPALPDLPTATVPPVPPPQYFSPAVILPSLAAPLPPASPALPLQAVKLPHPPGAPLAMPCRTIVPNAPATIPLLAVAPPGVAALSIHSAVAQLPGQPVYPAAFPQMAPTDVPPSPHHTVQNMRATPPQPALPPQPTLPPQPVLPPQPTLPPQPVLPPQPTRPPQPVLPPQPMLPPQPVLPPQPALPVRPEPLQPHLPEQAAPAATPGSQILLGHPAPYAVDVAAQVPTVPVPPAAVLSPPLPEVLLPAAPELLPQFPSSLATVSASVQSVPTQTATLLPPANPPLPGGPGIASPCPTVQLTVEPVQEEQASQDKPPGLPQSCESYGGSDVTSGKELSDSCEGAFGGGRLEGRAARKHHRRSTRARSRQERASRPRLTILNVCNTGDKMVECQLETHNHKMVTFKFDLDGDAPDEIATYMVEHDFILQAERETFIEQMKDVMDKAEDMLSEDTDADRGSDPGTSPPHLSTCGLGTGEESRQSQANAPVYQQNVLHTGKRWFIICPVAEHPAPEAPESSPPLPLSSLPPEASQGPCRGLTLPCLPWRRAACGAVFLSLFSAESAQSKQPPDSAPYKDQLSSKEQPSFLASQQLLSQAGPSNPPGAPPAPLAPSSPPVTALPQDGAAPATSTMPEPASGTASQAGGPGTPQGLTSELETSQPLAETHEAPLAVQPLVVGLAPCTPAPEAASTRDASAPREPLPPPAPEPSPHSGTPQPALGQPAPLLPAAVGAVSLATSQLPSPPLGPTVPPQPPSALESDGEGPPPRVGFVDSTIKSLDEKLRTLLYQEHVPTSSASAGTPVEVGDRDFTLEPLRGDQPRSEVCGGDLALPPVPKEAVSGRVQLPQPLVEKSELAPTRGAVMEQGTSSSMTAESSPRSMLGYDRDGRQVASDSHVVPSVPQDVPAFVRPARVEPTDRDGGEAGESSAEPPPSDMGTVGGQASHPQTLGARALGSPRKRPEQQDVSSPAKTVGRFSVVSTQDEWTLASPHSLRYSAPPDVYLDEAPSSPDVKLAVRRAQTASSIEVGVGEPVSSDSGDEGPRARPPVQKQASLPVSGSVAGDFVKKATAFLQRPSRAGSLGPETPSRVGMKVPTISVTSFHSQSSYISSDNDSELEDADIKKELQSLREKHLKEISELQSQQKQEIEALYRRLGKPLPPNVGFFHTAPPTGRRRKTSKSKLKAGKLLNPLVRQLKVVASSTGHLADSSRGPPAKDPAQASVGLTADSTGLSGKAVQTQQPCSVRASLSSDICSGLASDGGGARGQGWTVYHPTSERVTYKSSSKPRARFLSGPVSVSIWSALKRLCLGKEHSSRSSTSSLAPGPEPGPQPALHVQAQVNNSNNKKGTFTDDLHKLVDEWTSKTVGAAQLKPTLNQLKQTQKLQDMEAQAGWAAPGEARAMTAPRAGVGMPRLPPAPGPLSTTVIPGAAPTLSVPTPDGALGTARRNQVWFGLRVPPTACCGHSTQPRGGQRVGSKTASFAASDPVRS
# [7] = biological target: Serine/threonine-protein kinase WNK3 (Homo sapiens) (UniProt Q9BYP7); settings: at 1 µM
# [8] = biological target: Serine/threonine-protein kinase WNK3 (Homo sapiens) (UniProt Q9BYP7); settings: at 10 µM
# [9] = biological target: RAF proto-oncogene serine/threonine-protein kinase (Homo sapiens) (UniProt P04049); settings: at 1 µM
# Sequence of RAF proto-oncogene serine/threonine-protein kinase (Homo sapiens) (P04049 whole entry): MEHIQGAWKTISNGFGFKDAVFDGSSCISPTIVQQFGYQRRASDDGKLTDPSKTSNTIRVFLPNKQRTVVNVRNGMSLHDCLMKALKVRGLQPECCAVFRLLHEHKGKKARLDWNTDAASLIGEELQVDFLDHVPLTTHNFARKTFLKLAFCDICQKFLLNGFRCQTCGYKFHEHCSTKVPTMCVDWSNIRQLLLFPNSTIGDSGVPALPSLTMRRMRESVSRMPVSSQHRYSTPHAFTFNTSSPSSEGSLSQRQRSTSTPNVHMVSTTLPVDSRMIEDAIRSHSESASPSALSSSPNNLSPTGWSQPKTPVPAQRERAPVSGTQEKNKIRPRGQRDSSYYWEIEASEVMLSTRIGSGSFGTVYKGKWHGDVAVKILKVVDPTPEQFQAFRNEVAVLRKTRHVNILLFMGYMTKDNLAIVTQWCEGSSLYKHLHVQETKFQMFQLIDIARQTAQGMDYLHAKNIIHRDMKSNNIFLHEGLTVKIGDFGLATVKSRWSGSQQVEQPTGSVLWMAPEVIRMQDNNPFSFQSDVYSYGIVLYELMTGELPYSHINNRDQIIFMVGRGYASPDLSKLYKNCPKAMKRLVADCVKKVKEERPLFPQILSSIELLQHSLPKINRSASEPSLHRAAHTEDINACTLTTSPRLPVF
# [10] = biological target: RAF proto-oncogene serine/threonine-protein kinase (Homo sapiens) (UniProt P04049); settings: at 10 µM
# [11] = biological target: T1, Tyrosine-protein kinase ZAP-70 (Homo sapiens) (UniProt P43403); settings: at 1 µM
# T1 sequence (whole entry): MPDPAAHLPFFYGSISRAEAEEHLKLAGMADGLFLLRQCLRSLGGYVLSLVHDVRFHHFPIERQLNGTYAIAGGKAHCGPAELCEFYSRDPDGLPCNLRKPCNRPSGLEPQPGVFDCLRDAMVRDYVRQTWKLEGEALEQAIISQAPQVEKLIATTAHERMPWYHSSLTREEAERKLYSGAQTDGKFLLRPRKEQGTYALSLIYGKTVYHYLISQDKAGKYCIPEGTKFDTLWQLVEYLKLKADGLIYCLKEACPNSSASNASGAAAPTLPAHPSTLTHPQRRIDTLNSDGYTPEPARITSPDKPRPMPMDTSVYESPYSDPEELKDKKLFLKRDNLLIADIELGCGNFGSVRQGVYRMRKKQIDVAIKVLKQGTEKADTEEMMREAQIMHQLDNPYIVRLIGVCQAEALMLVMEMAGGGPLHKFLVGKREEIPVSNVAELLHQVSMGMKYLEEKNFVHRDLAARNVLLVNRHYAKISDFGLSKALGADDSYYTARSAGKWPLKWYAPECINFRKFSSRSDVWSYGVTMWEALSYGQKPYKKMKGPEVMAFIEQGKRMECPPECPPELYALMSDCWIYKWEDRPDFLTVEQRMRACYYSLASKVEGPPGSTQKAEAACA
# [12] = biological target: Death-associated protein kinase 3 (Homo sapiens) (UniProt O43293); settings: at 1 µM
# Sequence of Death-associated protein kinase 3 (Homo sapiens) (O43293 whole entry, looked up): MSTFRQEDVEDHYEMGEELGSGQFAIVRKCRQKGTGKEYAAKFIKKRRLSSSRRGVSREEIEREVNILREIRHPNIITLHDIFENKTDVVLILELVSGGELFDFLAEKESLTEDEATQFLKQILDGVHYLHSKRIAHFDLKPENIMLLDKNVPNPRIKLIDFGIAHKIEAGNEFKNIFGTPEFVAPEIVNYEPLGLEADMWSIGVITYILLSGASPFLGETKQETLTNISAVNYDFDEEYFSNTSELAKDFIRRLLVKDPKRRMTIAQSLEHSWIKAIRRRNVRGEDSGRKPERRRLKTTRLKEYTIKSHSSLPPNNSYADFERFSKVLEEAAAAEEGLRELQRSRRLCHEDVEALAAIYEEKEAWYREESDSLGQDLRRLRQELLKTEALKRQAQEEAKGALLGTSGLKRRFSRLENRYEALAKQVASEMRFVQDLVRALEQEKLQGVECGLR
# [13] = biological target: Death-associated protein kinase 3 (Homo sapiens) (UniProt O43293); settings: at 10 µM
# [14] = biological target: Mast/stem cell growth factor receptor Kit (Homo sapiens) (UniProt P10721); settings: at 1 µM
# Sequence of Mast/stem cell growth factor receptor Kit (Homo sapiens) (P10721 whole entry): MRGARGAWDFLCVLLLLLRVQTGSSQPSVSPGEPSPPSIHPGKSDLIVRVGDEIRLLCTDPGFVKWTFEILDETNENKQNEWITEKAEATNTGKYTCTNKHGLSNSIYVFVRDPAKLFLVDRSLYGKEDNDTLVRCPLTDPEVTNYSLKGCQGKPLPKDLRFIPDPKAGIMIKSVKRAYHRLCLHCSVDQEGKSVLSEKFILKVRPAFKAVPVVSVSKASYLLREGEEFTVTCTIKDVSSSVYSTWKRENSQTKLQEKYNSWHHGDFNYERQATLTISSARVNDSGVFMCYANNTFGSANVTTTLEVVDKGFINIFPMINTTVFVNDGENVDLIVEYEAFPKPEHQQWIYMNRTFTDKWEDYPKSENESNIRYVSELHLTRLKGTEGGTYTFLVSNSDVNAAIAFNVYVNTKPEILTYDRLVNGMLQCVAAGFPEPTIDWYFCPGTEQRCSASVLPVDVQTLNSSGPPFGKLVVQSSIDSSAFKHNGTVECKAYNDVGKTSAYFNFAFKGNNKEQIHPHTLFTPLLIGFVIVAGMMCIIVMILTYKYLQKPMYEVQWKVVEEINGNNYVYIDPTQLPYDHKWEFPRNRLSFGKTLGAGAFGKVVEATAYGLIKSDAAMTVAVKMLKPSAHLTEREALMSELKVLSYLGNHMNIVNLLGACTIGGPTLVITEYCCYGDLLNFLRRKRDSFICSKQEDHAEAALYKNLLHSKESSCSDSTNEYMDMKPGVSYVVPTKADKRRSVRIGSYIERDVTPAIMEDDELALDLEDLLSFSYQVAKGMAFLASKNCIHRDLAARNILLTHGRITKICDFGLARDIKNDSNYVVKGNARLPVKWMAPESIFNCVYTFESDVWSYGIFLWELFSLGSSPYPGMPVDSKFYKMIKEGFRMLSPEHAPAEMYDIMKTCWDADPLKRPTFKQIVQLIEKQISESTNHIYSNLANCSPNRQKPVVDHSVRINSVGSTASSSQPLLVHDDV
# [15] = biological target: Mast/stem cell growth factor receptor Kit (Homo sapiens) (UniProt P10721); settings: at 10 µM
# [16] = biological target: Serine/threonine-protein kinase mTOR (Homo sapiens) (UniProt P42345); settings: at 10 µM
# [17] = biological target: Serine/threonine-protein kinase mTOR (Homo sapiens) (UniProt P42345); settings: at 1 µM; remark: listed apart in the source
# [18] = biological target: Serine/threonine-protein kinase mTOR (Homo sapiens) (UniProt P42345); settings: at 10 µM; remark: listed apart in the source
# [19] = biological target: T2, Eukaryotic elongation factor 2 kinase (Homo sapiens) (UniProt O00418); settings: at 1 µM
# T2 sequence (whole entry): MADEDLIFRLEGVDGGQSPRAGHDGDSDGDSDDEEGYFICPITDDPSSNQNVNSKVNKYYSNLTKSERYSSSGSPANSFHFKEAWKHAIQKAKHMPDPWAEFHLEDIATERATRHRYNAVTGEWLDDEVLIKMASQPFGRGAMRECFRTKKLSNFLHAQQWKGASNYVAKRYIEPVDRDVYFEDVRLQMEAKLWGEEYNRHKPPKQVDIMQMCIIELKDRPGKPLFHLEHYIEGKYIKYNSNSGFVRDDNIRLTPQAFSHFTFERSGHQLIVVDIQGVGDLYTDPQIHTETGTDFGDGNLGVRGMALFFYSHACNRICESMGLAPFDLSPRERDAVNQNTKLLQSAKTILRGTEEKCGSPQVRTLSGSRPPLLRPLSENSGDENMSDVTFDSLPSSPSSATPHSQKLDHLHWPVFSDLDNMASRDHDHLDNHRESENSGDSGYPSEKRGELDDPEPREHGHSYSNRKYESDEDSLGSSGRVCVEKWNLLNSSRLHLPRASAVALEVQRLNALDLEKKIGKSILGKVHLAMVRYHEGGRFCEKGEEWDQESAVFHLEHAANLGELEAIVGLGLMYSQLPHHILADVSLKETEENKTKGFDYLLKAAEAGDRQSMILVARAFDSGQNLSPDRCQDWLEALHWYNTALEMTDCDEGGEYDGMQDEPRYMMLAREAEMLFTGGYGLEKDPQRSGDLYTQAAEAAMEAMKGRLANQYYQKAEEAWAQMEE
# [20] = biological target: T2, Eukaryotic elongation factor 2 kinase (Homo sapiens); settings: at 10 µM
# Sequence of Tyrosine-protein kinase Yes (Homo sapiens) (P07947 2-543 limits assumed): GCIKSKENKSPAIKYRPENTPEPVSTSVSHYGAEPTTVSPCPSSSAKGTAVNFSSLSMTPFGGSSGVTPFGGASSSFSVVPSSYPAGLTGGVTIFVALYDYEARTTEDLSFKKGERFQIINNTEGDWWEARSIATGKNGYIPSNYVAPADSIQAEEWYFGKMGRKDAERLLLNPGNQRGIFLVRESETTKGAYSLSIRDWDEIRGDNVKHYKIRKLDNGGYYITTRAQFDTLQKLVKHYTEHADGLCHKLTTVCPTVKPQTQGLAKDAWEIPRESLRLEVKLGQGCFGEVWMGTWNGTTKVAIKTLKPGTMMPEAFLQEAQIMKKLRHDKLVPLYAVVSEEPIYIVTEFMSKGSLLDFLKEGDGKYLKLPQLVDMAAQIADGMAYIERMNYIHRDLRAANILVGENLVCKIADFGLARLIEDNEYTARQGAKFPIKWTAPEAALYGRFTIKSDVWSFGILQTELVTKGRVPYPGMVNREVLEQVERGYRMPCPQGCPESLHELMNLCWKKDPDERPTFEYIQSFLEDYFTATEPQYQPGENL
SMILES,residual activity [1] [%],residual activity [2] [%],residual activity [3] [%],residual activity [4] [%],residual activity [5] [%],residual activity [6] [%],residual activity [7],residual activity [8] [%],residual activity [9] [%],residual activity [10] [%],residual activity [11] [%],residual activity [12] [%],residual activity [13] [%],residual activity [14] [%],residual activity [15] [%],residual activity [16] [%],residual activity [17] [%],residual activity [18] [%],residual activity [19],residual activity [20] [%]
N#CCCc1ccc2c(c1)-c1[nH]c3ccc([N+](=O)[O-])cc3c1CC(=O)N2,9,0,46,13,116,–,–,–,–,–,–,–,–,–,–,–,–,–,–,–
Cc1cccc(-c2[nH]c(C(C)(C)C)nc2-c2ccc3c(c2)OCO3)n1,103,44,91,102,–,84,89% (inactive),89,82,71,–,–,–,–,–,–,–,–,–,–
CO[C@H]1C[C@@H]2CC[C@@H](C)[C@@](O)(O2)C(=O)C(=O)N2CCCC[C@H]2C(=O)O[C@H]([C@H](C)C[C@@H]2CC[C@@H](O)[C@H](OC)C2)CC(=O)[C@H](C)/C=C(\C)[C@@H](O)[C@@H](OC)C(=O)[C@H](C)C[C@H](C)/C=C/C=C/C=C/1C,103,–,89,95,57,94,107% (inactive),111,73,108,104,116,141,110,101,51,-17,4,–,–
COc1ccc(S(=O)(=O)N(CCO)c2ccccc2CN(C)C/C=C/c2ccc(Cl)cc2)cc1,119,79,116,90,109,88,100% (inactive),88,78,73,105,96,96,115,100,96,97,101,–,–
Nc1ccc2ncnc(NCCc3ccc(Oc4ccccc4)cc3)c2c1,63,33,110,95,–,82,102% (inactive),87,82,77,109,111,111,114,95,96,112,63,–,–
O=C1Nc2ccc(Br)cc2/C1=C\c1cc2c([nH]1)CCCC2,79,63,73,99,116,84,118% (inactive),105,99,102,112,–,–,66,43,104,110,103,–,–
COc1cc2ncnc(Nc3ccc(Oc4ccccc4)cc3)c2cc1OC,9,4,36,24,90,41,88% (inactive),49,–,–,114,103,117,109,60,95,80,95,92% (inactive),132
CN(C)CCCn1cc(C2=C(c3c[nH]c4ccccc34)C(=O)NC2=O)c2ccccc21,105,33,82,–,84,86,121% (inactive),–,113,110,133,62,35,–,–,–,83,–,–,–
O=C1NC(=O)c2cc(Nc3ccc(F)cc3)c(Nc3ccc(F)cc3)cc21,61,10,74,51,90,34,87% (inactive),46,–,–,113,104,99,113,99,85,73,85,–,–
c1ccc(-c2n[nH]cc2-c2ccnc3ccccc23)nc1,98,53,86,90,–,88,97% (inactive),91,81,51,–,–,96,101,107,–,85,102,–,–
N#C/C(=C(\N)Sc1ccc(N)cc1)c1ccccc1C(F)(F)F,107,101,125,91,87,89,93% (inactive),89,76,66,100,89,100,115,105,63,118,79,–,–
COc1cc2ncnc(Nc3ccc(O)c(Br)c3)c2cc1OC,25,2,54,18,106,70,87% (inactive),77,64,38,144,83,58,102,103,111,96,101,–,–
O=c1cc(-c2cccc3c2Sc2ccccc2S3)oc(N2CCOCC2)c1,109,91,89,92,98,78,95% (inactive),87,96,55,113,104,99,99,102,74,89,60,–,–
Cn1cnc2cc3c(Nc4cccc(Br)c4)ncnc3cc21,31,14,64,32,102,85,93% (inactive),90,85,90,87,89,101,114,92,105,104,97,–,–
Cc1cc(Nc2nc(-c3ccccc3)nc3ccccc23)n[nH]1,6,1,14,-2,109,27,74% (inactive),31,–,62,114,46,13,23,2,–,128,–,–,–
COc1cccc(-c2cc(=O)c3ccccc3o2)c1N,123,106,113,87,92,102,82% (inactive),100,85,86,137,105,101,114,114,93,86,51,–,–
